Measurements: the supplement of paper PMC9801561
± gives the standard deviation of the averaged measurements.

Assays:
[1] = system: Escherichia coli Nissle 1917; experiment: area under OmniLog respiration curve over 48 h (OmniLog units x h); higher = more growth / nutrient utilisation; extreme values may be limits of the assay; settings: incubation: 48 h, 37 °C
[2] = system: Escherichia coli Nissle 1917; experiment: DuctApe activity index of respiration/growth curve (0 no growth to 9 maximum) (index 0-9); higher = more growth / nutrient utilisation, active = 3 or more; extreme values may be limits of the assay; settings: incubation: 48 h, 37 °C
[3] = nutrient role: C-Source, carboxylic acid
[4] = nutrient role: sole nitrogen source (pyruvate carbon)
[5] = nutrient role: N-Source, inorganic
[6] = nutrient role: C-Source, carbohydrate
[7] = nutrient role: sole phosphorus source (pyruvate carbon)
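Wherever DuctApe activity index of respiration/growth curve (0 no growth to 9 maximum) is given: biolog PM4 phosphorus and sulfur plates, tetrazolium violet dye reduction read in the OmniLog every 15 min, kinetic curves scored by DuctApe, each plate run in triplicate.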

NC(=O)[C@H]1O[C@@H](O)[C@H](O)[C@@H](O)[C@@H]1O [Glucuronamide]
area under OmniLog respiration curve ([1]; nutrient role: C-Source, amide): 33.5 ± 50
DuctApe activity index ([2]; nutrient role: C-Source, amide): 0.333 (inactive)

NCCCCN [Putrescine]
area under OmniLog respiration curve ([1]; nutrient role: C-Source, amine): 13.7 ± 8.1
DuctApe activity index ([2]; nutrient role: C-Source, amine): 0 (inactive)

NCCCC(=O)O [g-Amino-N-Butyric acid]
area under OmniLog respiration curve [1, 3]: 4.72
DuctApe activity index [2, 3]: 0 (inactive)

O=C(O)CC[C@@H](C(=O)O)N1C(=O)c2ccccc2C1=O [N-Phthaloyl-L-Glutamic acid]
area under OmniLog respiration curve [1, 4]: 4540 ± 1100
DuctApe activity index [2, 4]: 6 (active)

O=NO [Nitrite]
area under OmniLog respiration curve [1, 5]: 122 ± 150
DuctApe activity index [2, 5]: 0.667 (inactive)

OC[C@H]1O[C@@H](O[C@H]2[C@H](O)[C@@H](O)[C@@H](O)O[C@@H]2CO)[C@H](O)[C@@H](O)[C@H]1O [a-D-Lactose]
area under OmniLog respiration curve [1, 6]: 7580 ± 630
DuctApe activity index [2, 6]: 7.67 (active)

Nc1nc2c(ncn2[C@@H]2O[C@H](CO)[C@@H](O)[C@H]2O)c(=O)[nH]1 [Guanosine]
area under OmniLog respiration curve [1, 4]: 442 ± 580
DuctApe activity index [2, 4]: 0.333 (inactive)

CC(=O)C(=O)O [Pyruvic acid]
area under OmniLog respiration curve [1, 3]: 9610 ± 520
DuctApe activity index [2, 3]: 9 (active)

OC[C@H](O)C(O)[C@@H](O)CO [L-Arabitol]
area under OmniLog respiration curve [1, 6]: 4.72
DuctApe activity index [2, 6]: 0 (inactive)

O=P(O)(O)O[C@H]1[C@H](OP(=O)(O)O)[C@@H](OP(=O)(O)O)[C@H](OP(=O)(O)O)[C@@H](OP(=O)(O)O)[C@H]1OP(=O)(O)O [Inositol Hexaphosphate]
area under OmniLog respiration curve [1, 7]: 8630 ± 520
DuctApe activity index [2, 7]: 8.67 (active)

NCCO [Ethanolamine]
area under OmniLog respiration curve [1, 4]: 27.4 ± 39
DuctApe activity index [2, 4]: 0 (inactive)

N[C@H](COP(=O)(O)O)C(=O)O [O-Phospho-D-Serine]
area under OmniLog respiration curve [1, 7]: 9260 ± 670
DuctApe activity index [2, 7]: 8.67 (active)

O=C(O)[C@H](O)[C@@H](O)[C@H](O)[C@H](O)CO[C@H]1O[C@H](CO)[C@H](O)[C@H](O)[C@H]1O [Melibionic acid]
area under OmniLog respiration curve [1, 6]: 6790 ± 140
DuctApe activity index [2, 6]: 7 (active)
